In PubChem BioAssay AID540326 (Broad Institute, 2011) one finds outcome data, which are given here for one compound.

This experiment can be described thus: DiI-HDL fluorescence quenchers, cell-free, dose response, artefact control for SR-BI HDL uptake inhibitor project, biochemical, cherry-pick samples, plate reader fluorescence (AID 540326).

The list shows a part of the results. Activity calls are given as the source filed them.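 Rule for the calls: active = quenching, a falling signal, with AC50 below a set limit tied to the top valid dose (actives reach about 32 µM in these data); inconclusive = no clear call, values can overlap the other calls; inactive = rising signal, and the rest.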

`CC(=O)OC1C2(CC3N4C(=O)C5(CO)SSC4(CC31O)C(=O)N5C)OC(C)C(C)(C)C2=O` (stereo unspecified): the result was inactive.
